Inconclusive results are not listed. The source made the active and inactive calls. Unless noted, the call rests on the fitted dose curve; in most records, active means well fitted curve in the direction sought with a large enough effect in the repeat runs; inconclusive means weak or mixed curves; inactive means no such curve, though single readings can be large; an effect the other way counts as inactive or inconclusive.
How the values were obtained:
[1] = molecular target: Luciferin 4-monooxygenase (Photinus pyralis) (UniProt P08659); test: qHTS assay to identify small molecule inhibitors of firefly luciferase (AID 1224835); further: nearly all actives have a fitted effect of over 25% in size; further: potency means the concentration at half of the fitted maximal effect
Sequence of Luciferin 4-monooxygenase (Photinus pyralis) (P08659 whole entry, looked up): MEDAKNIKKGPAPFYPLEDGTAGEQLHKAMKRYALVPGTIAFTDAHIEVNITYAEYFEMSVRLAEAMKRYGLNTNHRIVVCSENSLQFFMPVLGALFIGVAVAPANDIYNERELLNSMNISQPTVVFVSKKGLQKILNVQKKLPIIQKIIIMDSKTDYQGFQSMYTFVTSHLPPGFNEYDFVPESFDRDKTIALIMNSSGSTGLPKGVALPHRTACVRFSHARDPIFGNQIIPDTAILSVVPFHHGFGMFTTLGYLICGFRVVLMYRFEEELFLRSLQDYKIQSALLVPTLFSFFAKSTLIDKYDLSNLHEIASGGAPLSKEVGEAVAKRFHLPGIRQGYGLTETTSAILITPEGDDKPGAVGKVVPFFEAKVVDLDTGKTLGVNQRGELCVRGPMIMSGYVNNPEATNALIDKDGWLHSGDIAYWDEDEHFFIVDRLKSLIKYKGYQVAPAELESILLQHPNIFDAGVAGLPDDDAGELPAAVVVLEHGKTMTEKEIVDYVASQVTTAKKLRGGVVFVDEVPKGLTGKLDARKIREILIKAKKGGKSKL
How it was run: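 Quantitative HTS format; KM concentrations of both substrates. Purified P. pyralis FLuc activity quantified from luminescence images.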

[2] = qHTS assay to identify small molecule agonists of the constitutive androstane receptor (CAR) signaling pathway - cell viability counter screen (AID 1224836); further: nearly all actives have a fitted effect of over 45% in size
How it was run: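 Cells were seeded and incubated 4 hrs. Compounds were added across 15 concentrations together with PK11195 at 0.75 uM final. Plates were incubated 23 hrs at 37 C. CellTiter-Fluor was added and fluorescence measured.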

[3] = qHTS assay to identify small molecule antagonists of the constitutive androstane receptor (CAR) signaling pathway - cell viability counter screen (AID 1224837); further: nearly all actives have a fitted effect of over 45% in size
How it was run: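 Cytotoxicity counter-screen: CellTiter-Fluor fluorescence after 23 h compound exposure (15-point qHTS) in double-stable HepG2-CYP2B6-hCAR cells, with 50 nM CITCO added.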

[4] = molecular target: Nuclear receptor subfamily 1 group I member 3 (Homo sapiens) (UniProt Q14994); test: qHTS assay to identify small molecule antagonists of the constitutive androstane receptor (CAR) signaling pathway (AID 1224838);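 further: HepG2 cells stably expressing hCAR with CYP2B6 luciferase reporter stimulated by CITCO; nearly all actives have a fitted effect of over 40% in size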
Sequence of Nuclear receptor subfamily 1 group I member 3 (Homo sapiens) (Q14994 whole entry, looked up): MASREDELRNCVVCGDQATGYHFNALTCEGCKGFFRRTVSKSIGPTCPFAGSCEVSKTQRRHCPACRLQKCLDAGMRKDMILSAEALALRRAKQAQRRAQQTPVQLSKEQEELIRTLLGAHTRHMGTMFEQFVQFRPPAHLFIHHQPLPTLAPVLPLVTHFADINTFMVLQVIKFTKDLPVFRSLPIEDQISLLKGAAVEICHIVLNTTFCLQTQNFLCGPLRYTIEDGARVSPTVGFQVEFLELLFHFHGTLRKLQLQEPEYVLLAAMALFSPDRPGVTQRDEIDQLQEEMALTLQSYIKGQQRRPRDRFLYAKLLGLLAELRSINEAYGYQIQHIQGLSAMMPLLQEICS
How it was run: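 Antagonism measured as luciferase signal (ONE-Glo, 30 min, room temperature) in CAR-stimulated cells: HepG2-CYP2B6-hCAR double-stable line exposed 24 hr at 37 C to compound in a 15-point series plus 50 nM CITCO.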

[5] = qHTS assay to identify small molecule antagonists of the estrogen related receptor signaling pathway with the pleiotropic PPARgamma coactivator (PGC) from Tox21 10K library - cell viability counter screen (AID 1224840; active means well fitted cell-killing curve with a large enough effect in the repeat runs, not every such curve was filed as active; further: nearly all actives have a fitted effect of over 40% in size)
How it was run: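 Counter-screen for cytotoxicity: after 17.5 h compound exposure at 37 C, CellTiter-Fluor reagent added to PGC/ERR cells for 30 min and fluorescence read. Cells were seeded at 2,000 per well 6 h before dosing.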

[6] = molecular target: Thyrotropin receptor (Homo sapiens) (UniProt P16473); test: qHTS assay to identify small molecule agonists of the thyroid stimulating hormone receptor (TSHR) signaling pathway (AID 1224843; calls by dose curve; further: nearly all actives have a fitted effect of over 45% in size)
Sequence of Thyrotropin receptor (Homo sapiens) (P16473 whole entry, looked up): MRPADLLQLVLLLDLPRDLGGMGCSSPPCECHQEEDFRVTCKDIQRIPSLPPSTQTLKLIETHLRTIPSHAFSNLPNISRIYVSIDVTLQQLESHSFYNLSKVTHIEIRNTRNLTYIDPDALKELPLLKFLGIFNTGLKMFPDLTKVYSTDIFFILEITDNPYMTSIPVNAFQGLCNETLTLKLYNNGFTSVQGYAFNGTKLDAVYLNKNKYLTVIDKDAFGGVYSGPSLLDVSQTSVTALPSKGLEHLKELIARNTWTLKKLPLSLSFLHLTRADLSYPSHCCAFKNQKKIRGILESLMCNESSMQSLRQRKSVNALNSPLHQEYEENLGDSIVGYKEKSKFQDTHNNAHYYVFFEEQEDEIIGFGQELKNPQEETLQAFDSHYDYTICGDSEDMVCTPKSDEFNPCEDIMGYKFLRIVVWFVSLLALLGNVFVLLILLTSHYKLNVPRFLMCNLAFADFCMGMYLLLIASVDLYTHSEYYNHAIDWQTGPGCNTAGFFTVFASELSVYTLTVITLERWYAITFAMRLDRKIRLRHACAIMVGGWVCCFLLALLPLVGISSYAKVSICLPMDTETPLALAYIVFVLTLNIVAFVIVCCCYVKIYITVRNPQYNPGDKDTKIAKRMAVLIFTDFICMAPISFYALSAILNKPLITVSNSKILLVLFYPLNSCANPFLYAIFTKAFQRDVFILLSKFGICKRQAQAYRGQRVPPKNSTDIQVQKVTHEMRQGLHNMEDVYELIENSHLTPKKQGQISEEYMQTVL
How it was run: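 Using 15 concentrations per compound in triplicate, cAMP production was monitored in TSHR-HEK293 cells after 30 min compound incubation at RT; HTRF reagents followed, with fluorescence intensity recorded after 1 h.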

[7] = qHTS assay to identify small molecule agonists of the hypoxia (HIF-1) signaling pathway - cell viability counter screen (AID 1224844; calls by dose curve; further: nearly all actives have a fitted effect of over 50% in size)
How it was run: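 Cytotoxicity measured by CellTiter-Glo ATP luminescence in the wells also read for beta-lactamase signal. Cells were HRE-bla ME-180 (2,000/well, 0.5% dialyzed FBS), exposed to compounds for 17 h at 37C.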

[8] = qHTS assay to identify small molecule agonists of H2AX (AID 1224845; active means well fitted activation curve with a large enough effect in the signal ratio in the repeat runs, not every such curve was filed as active; the % refers to the signal ratio; further: potency means the concentration at half of the fitted maximal effect)
How it was run: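 Wild-type CHO-K1 cells plated overnight, then exposed 3 hr at 37C to compounds at 15 concentrations (0.76% DMSO). Lysed, then HTRF anti-pH2AX(S139)-cryptate/anti-H2AX-d2 detection after 24 hr at room temperature; emissions 665 and 620 nm.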

[9] = qHTS assay to identify small molecule agonists of H2AX - cell viability counter screen (AID 1224847; calls by dose curve; further: top concentration of the series differs between compounds; nearly all actives have a fitted effect of over 30% in size)
How it was run: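 Cytotoxicity counter screen in wild-type CHO-K1 cells: a 3 hr compound treatment at 37C across 15 concentrations, followed by CellTiter-Glo luminescence to gauge viable cells.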

[10] = qHTS RealTime-Glo MT Cell Viability Assay in HepG2 cells - 24 hour (AID 1224867); further: nearly all actives have a fitted effect of over 50% in size
How it was run: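 Viability was tracked continuously by NanoLuc luminescence from prosubstrate reduced by living HepG2 cells, at successive time points over 40 h of compound exposure. Cells with reagent were preincubated 5 h at 37 °C before compound addition.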

[11] = A CellTox Green Cytotoxicity Assay to monitor cytotoxicity in HEK293 cells - 0 hour (AID 1224869); further: nearly all actives have a fitted effect of over 50% in size; further: potency means the concentration at half of the fitted maximal effect
How it was run: (§1)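 Fluorescence from a DNA-binding dye excluded by viable cells was measured repeatedly in the same HEK293 wells (600 cells/well) during continuous compound exposure at 37 C. Each assay gives one read point: 0, 8, 16, 24, 32 or 40 h.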

[12] = qHTS RealTime-Glo MT Cell Viability Assay in HepG2 cells - 40 hour (AID 1224870); further: nearly all actives have a fitted effect of over 50% in size
How it was run: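 HepG2 cells mixed with RealTime-Glo MT reagents (NanoLuc plus cell-permeant prosubstrate) were seeded at 600 cells/well, incubated 5 h at 37 C/5% CO2, then pinned with compounds in DMSO; nonlytic luminescence tracked viability during 40 h treatment.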

[13] = A CellTox Green Cytotoxicity Assay to monitor cytotoxicity in HEK293 cells - 40 hour (AID 1224871); further: nearly all actives have a fitted effect of over 45% in size; further: potency means the concentration at half of the fitted maximal effect
How it was run: as §1

[14] = qHTS assay to identify small molecule antagonists of the estrogen related receptor signaling pathway with the pleiotropic PPARgamma coactivator (PGC) from Tox21 10K library (AID 1224841; call rule not given here)
How it was run: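 Luminescence (One-Glo, 30 min at room temperature) after 18 h compound treatment at 37 C of PGC/ERR reporter cells plated at 2,000 cells/well and settled 6 h beforehand.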

[15] = qHTS assay to identify small molecule agonists of the estrogen related receptor signaling pathway with the pleiotropic PPARgamma coactivator (PGC) from Tox21 10K library (AID 1224842); further: nearly all actives have a fitted effect of over 15% in size; further: potency means the concentration at half of the fitted maximal effect
How it was run: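 PGC/ERR reporter cells (NTP line) were seeded 2,000 per well, rested 6 h at 37 C/5% CO2, then pin-dosed with compounds in DMSO for 18 h at 37 C; luciferase read by One-Glo luminescence after 30 min at room temperature.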

[16] = qHTS assay to identify small molecule agonists of the hypoxia (HIF-1) signaling pathway (AID 1224846; active means well fitted activation curve with a large enough effect in the signal ratio in the repeat runs, not every such curve was filed as active; the % refers to the signal ratio)
How it was run: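 Compounds added to ME-180 cells carrying hypoxia-response-element beta-lactamase reporter (0.5% dialyzed FBS, 5 h preplating), 17 h at 37C; agonist activity detected by CCF4-AM B/G FRET read-out.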

[17] = qHTS assay to identify small molecule antagonists of the estrogen related receptor (ERR) signaling pathway from Tox21 library (AID 1224848); further: nearly all actives have a fitted effect of over 50% in size
How it was run: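 Tox21 10K compounds in DMSO tested for ERR pathway antagonism in NTP's ERR cell line; 18 h, 37 C exposure; ONE-Glo luminescence.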

[18] = qHTS assay to identify small molecule agonists of the estrogen related receptor (ERR) signaling pathway from Tox21 library (AID 1224849; calls by dose curve; further: nearly all actives have a fitted effect of over 15% in size); details: ERR reporter cell line, ONE-Glo luciferase, 18 h; at 92.4 µM (top of the series) unless noted
How it was run: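 Luminescent agonist read-out (One-Glo, 30-minute room-temperature incubation) following 18-hour compound treatment at 37 C of the ERR cell line, which had been plated 6 hours before dosing.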

[19] = qHTS RealTime-Glo MT Cell Viability Assay in HEK293 cells - 32 hour (AID 1224868)
How it was run: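 Viability tracked continuously by luminescence as live cells reduce a prosubstrate for NanoLuc; HEK293 cells preincubated 5 h, compound-treated at 37 C, and read at 0, 8, 16, 24, 32 and 40 h.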

[20] = molecular target: Nuclear receptor subfamily 1 group I member 3 (Homo sapiens) (UniProt Q14994); test: qHTS assay to identify small molecule agonists of the constitutive androstane receptor (CAR) signaling pathway (AID 1224839); further: nearly all actives have a fitted effect of over 15% in size; further: potency means the concentration at half of the fitted maximal effect;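 on activation: HepG2 cells stably carrying human CAR and a CYP2B6 luciferase reporter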
How it was run: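 Cells were plated and incubated 4 hrs, then dosed with compounds at 15 concentrations. PK11195 was added to 0.75 uM final. After 24 hrs at 37 C, luciferase luminescence was measured.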
On the % scale 0 is the no-effect control and ±100 the full control effect.

CCCCN1C[C@H](O)[C@@H](O)[C@H](O)[C@H]1CO
inactive: Potency [1] | Potency [2] | Potency [3] | Potency [4] | Potency [5] | Potency [6] | Potency [7] | Potency [8] | Potency [9] | Potency [10] | Potency [11] | Potency [12] | Potency [13]

O=C1C=CC(=O)O1
inactive: Potency [1] | Potency [2] | Potency [3] | Potency [5] | Potency [14] | Potency [15] | Potency [6] | Potency [7] | outcome [16] | Potency [9] | Potency [17] | activity change, positive = activation [18] 7.02% | Potency [10] | Potency [19] | Potency [11] | Potency [13]

CCC1(C)NC(=O)NC1=O (centres undefined)
inactive: Potency [1] | Potency [2] | Potency [3] | Potency [5] | Potency [6] | Potency [7] | Potency [8] | outcome [16] | Potency [9] | Potency [10] | Potency [19] | Potency [11] | Potency [12] | Potency [13]

CN(CC1(C)CCCO1)S(=O)(=O)c1ccc(Cl)c(S(N)(=O)=O)c1 (centres undefined)
inactive: Potency [1] | Potency [2] | Potency [3] | Potency [5] | Potency [6] | Potency [7] | Potency [8] | outcome [16] | Potency [9] | Potency [10] | Potency [19] | Potency [11] | Potency [13]

CN(C)CCOc1ccccc1Cc1ccccc1
inactive: Potency [1] | Potency [2] | Potency [3] | Potency [4] | Potency [5] | Potency [15] | Potency [7] | Potency [8] | Potency [9] | Potency [17] | activity change, positive = activation [18] 6.12% [at 42.5 µM] | Potency [10] | Potency [11] | Potency [12] | Potency [13]

C[C@]12CCC(=O)C=C1CC[C@@H]1[C@@H]2CC[C@@]2(C)[C@H]1CC[C@]2(O)C(=O)CO
inactive: Potency [1] | Potency [2] | Potency [3] | Potency [5] | Potency [14] | Potency [15] | Potency [6] | Potency [7] | Potency [9] | activity change, positive = activation [18] -16% [at 42.5 µM] | Potency [10] | Potency [19] | Potency [11] | Potency [12] | Potency [13]

COC(=O)c1ccc2cc(C(=O)OC)ccc2c1
active: Potency [15] 4.44 µM
inactive: activity change, negative = inhibition [1] -7.06% [at 23.6 µM] | viability change, negative = cytotoxic [2] 6.04% [at 19 µM] | activity change, negative = cytotoxicity [3] -9.38% [at 19 µM] | viability change, negative = cytotoxic [5] 1.78% [at 19 µM] | activity, negative = inhibition [14] 221% [at 19 µM] | activation [6] 2.3% [at 19 µM] | activity change, negative = cytotoxicity [7] 1.66% [at 15.8 µM] | activation (H2AX phosphorylation) [8] 0.148% [at 31.6 µM] | activation [16] -0.33% [at 15.8 µM] | activity change, negative = cytotoxicity [9] 2.5% [at 31.6 µM] | activity, negative = inhibition [17] 23.9% [at 19 µM] | activity change, negative = cytotoxicity [10] 2.88% [at 15.8 µM] | activity change, negative = cytotoxic [19] -1.06% [at 15.8 µM] | cytotoxicity [11] 2.02% [at 15.8 µM] | activity change, negative = cytotoxic [12] -0.864% [at 15.8 µM] | cytotoxicity increase [13] 3.01% [at 15.8 µM]

C[C@@H](N)C(=O)O
inactive: Potency [1] | Potency [2] | Potency [3] | Potency [4] | Potency [5] | Potency [6] | Potency [7] | Potency [8] | outcome [16] | Potency [9] | Potency [10] | Potency [19] | Potency [11] | Potency [12] | Potency [13]

O=[N+]([O-])c1nccn1CO[C@@H](CO)[C@H](O)CO
inactive: Potency [1] | Potency [2] | Potency [3] | Potency [5] | Potency [14] | Potency [15] | Potency [6] | Potency [7] | Potency [8] | outcome [16] | Potency [9] | Potency [17] | activity change, positive = activation [18] 7.4% [at 42.5 µM] | Potency [10] | Potency [19] | Potency [11] | Potency [12] | Potency [13]

CCCCC(CC)COC(=O)COc1cc(Cl)c(Cl)cc1Cl (centres undefined)
inactive: Potency [1] | Potency [2] | Potency [3] | Potency [4] | Potency [5] | Potency [7] | Potency [8] | outcome [16] | Potency [9] | Potency [10] | Potency [19] | Potency [11] | Potency [12] | Potency [13]

CC(Oc1c(Cl)cccc1Cl)C1=NCCN1 (centres undefined)
inactive: Potency [1] | Potency [2] | Potency [3] | Potency [5] | Potency [15] | Potency [6] | Potency [7] | outcome [16] | Potency [9] | Potency [17] | activity change, positive = activation [18] -3.99% [at 42.5 µM] | Potency [10] | Potency [19] | Potency [11] | Potency [12] | Potency [13]

CC1(C)O[C@@H]2C[C@H]3[C@@H]4CCC5=CC(=O)CC[C@]5(C)[C@@]4(F)[C@@H](O)C[C@]3(C)[C@]2(C(=O)CCl)O1
inactive: Potency [1] | Potency [3] | Potency [4] | Potency [20] | Potency [5] | Potency [6] | Potency [9] | Potency [10] | Potency [11] | Potency [12] | Potency [13]

O=C1CCC(C2CCCCC2)CC1
inactive: Potency [1] | Potency [4] | Potency [20] | Potency [5] | Potency [14] | Potency [15] | Potency [6] | Potency [7] | Potency [8] | outcome [16] | Potency [17] | activity change, positive = activation [18] -9.72% | Potency [10] | Potency [12]
active: Potency [11] 43.6 µM | Potency [13] 49 µM

O=c1[nH]c(=O)n([C@H]2C[C@H](O)[C@@H](CO)O2)cc1C(F)(F)F
active: Potency [8] 0.196 µM
inactive: Potency [1] | Potency [3] | Potency [5] | Potency [14] | Potency [15] | Potency [6] | Potency [7] | Potency [9] | activity change, positive = activation [18] -26.8% [at 42.5 µM] | Potency [10] | Potency [19] | Potency [11] | Potency [12] | Potency [13]

Cc1cc2nc(N)sc2cc1C
inactive: Potency [3] | Potency [4] | Potency [5] | Potency [6] | Potency [8] | outcome [16] | Potency [10] | Potency [19] | Potency [11] | Potency [12] | Potency [13]
active: Potency [1] 5.69 µM | Potency [20] 2.19 µM

OCCN1CCN(CCO)CC1
inactive: Potency [1] | Potency [3] | Potency [4] | Potency [5] | Potency [6] | Potency [7] | Potency [8] | outcome [16] | Potency [9] | Potency [10] | Potency [19] | Potency [11] | Potency [13]

— PubChem BioAssay (Tox21)
